Laboratory results reported in PubChem BioAssay.
Activity calls are given as the source filed them. Unless noted, how the calls were made is not given here.

Columns and labels:
[1] = anti-His antibody binders, primary screen, artefact control for SMM control protein annotation, biochemical, small-molecule microarray, 635 nm fluorescence (AID 1128); conditions: anti-His Alexa647 antibody binding, higher = more signal;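 further: score merges feature fluorescence with signal-to-noise for each printed compound spot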
[2] = test system: Human papillomavirus type 1a E7 protein (residues 1-88); assay: HPV1a E7 small-molecule binders, primary screen, biochemical, small-molecule microarray, residues 1-88, 635 nm (AID 1129); conditions: small-molecule microarray binding, fluorescence 635 nm; higher = more signal
[3] = target: Focal adhesion kinase 1 (Homo sapiens) (UniProt Q05397); assay: small-molecule microarray binders of FAK, primary screen, biochemical, 635/667 nm fluorescence, BSA, DTT (AID 1130); conditions: PTK2 binding, 635 nm fluorescence, higher = more signal;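 further: composite of spot emission at 667 nm and signal to noise over triplicate slides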
Chain of Focal adhesion kinase 1 (Homo sapiens) (Q05397 whole entry, looked up): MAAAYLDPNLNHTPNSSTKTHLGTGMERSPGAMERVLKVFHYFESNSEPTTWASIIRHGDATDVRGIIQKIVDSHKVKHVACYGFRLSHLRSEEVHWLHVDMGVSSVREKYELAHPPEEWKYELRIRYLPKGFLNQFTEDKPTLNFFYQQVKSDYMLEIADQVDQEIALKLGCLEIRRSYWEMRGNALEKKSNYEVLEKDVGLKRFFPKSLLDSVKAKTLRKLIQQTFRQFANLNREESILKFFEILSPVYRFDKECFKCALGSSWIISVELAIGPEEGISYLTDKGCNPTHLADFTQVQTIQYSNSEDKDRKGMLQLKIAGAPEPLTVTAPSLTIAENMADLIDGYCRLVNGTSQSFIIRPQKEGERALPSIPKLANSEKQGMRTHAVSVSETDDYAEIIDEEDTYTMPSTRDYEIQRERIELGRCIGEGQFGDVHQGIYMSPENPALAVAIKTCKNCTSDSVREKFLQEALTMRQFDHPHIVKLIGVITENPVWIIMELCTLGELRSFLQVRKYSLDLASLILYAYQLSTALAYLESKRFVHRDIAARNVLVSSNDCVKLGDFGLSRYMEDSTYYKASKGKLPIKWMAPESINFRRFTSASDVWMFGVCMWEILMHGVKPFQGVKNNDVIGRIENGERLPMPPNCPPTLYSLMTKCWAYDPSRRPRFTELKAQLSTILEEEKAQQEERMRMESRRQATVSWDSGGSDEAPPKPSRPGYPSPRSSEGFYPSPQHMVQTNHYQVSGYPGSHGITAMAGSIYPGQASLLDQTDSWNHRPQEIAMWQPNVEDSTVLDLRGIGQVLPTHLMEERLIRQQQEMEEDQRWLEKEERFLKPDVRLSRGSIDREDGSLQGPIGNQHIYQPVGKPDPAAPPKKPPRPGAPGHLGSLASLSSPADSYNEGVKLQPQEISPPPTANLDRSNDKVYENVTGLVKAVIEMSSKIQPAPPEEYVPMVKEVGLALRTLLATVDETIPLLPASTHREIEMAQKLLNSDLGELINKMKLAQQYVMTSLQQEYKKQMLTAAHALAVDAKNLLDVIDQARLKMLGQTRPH

[4] = test system: Fibrinogen (Alexa647-labelled); assay: fibrinogen binders on compound microarrays, profiling panel, artefact control for SMM control-protein annotation, biochemical, small-molecule microarray, 635/667 nm fluorescence (AID 1131); conditions: fibrinogen-A647 binding fluorescence, higher = more signal;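 further: z-score merges 667 nm fluorescence with per-spot signal-to-noise over triplicate slides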
[5] = target: Follistatin (Homo sapiens) (UniProt P19883); assay: follistatin binders on small-molecule microarrays, primary screen, biochemical, small-molecule microarray, 635/667 nm fluorescence (AID 1132); conditions: FST binding, 635 nm fluorescence, higher = more signal
Chain of Follistatin (Homo sapiens) (P19883 whole entry, looked up): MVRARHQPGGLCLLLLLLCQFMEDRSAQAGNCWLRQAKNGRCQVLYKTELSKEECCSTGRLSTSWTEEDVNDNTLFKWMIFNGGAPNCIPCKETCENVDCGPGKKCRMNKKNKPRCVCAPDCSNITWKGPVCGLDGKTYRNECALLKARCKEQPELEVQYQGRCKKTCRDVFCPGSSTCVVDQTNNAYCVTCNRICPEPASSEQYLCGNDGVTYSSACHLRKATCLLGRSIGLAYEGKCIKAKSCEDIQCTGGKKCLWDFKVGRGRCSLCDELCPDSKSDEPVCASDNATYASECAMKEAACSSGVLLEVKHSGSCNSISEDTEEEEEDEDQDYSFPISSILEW

[6] = target: Fibroblast growth factor 2 (Homo sapiens) (UniProt P09038); assay: FGF2 binders on small-molecule microarrays, primary screen, biochemical, small-molecule microarray, 635/667 nm fluorescence (AID 1133); conditions: small-molecule microarray binding, FGF2, fluorescence 635/667; higher = more signal
Chain of Fibroblast growth factor 2 (Homo sapiens) (P09038 whole entry, looked up): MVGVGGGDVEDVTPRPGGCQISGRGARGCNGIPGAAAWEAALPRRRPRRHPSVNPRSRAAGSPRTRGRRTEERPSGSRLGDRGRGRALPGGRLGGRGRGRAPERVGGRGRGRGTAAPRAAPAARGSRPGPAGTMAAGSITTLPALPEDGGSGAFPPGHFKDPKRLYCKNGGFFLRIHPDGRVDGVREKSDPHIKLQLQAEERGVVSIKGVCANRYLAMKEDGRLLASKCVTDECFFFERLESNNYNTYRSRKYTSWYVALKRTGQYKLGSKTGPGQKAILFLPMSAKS

[7] = mitochondrial membrane potential change in A549 cells, profiling panel, cell-based, JC-1 fluorescence, basal, 24 h, 100 nL (AID 1138); conditions: higher = more signal;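 further: A549 lung adenocarcinoma cells under basal conditions with no added stimulus; test concentration not given here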
Lefty1 = Lefty1 binders on small-molecule microarrays, primary screen, biochemical, small-molecule microarray, 635/667 nm fluorescence (AID 1139); conditions: small-molecule microarray binding, fluorescence 635/667; higher = more signal
[8] = test system: wheat germ agglutinin (Triticum aestivum), Alexa647-labelled; assay: wheat germ agglutinin binders on compound microarrays, profiling panel, artefact control for SMM control-protein annotation, biochemical, small-molecule microarray, 635/667 nm fluorescence (AID 1140); conditions: WGA-A647 binding, 635 nm fluorescence, higher = more signal;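 further: score merges 667 nm feature emission with signal to noise over triplicate slides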
[9] = target: Luciferin 4-monooxygenase (Photinus pyralis) (UniProt P08659); assay: firefly luciferase enzyme inhibitors, primary screen, biochemical, luminescence, purified enzyme, 2006 set (AID 1141); conditions: SteadyGlo luminescence, 30 min, higher = more signal, called active from +8 up or from −8 down;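 further: cell-free assay with purified firefly luciferase at 100 ng per well in PBS; test concentration not given here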
Chain of Luciferin 4-monooxygenase (Photinus pyralis) (P08659 whole entry, looked up): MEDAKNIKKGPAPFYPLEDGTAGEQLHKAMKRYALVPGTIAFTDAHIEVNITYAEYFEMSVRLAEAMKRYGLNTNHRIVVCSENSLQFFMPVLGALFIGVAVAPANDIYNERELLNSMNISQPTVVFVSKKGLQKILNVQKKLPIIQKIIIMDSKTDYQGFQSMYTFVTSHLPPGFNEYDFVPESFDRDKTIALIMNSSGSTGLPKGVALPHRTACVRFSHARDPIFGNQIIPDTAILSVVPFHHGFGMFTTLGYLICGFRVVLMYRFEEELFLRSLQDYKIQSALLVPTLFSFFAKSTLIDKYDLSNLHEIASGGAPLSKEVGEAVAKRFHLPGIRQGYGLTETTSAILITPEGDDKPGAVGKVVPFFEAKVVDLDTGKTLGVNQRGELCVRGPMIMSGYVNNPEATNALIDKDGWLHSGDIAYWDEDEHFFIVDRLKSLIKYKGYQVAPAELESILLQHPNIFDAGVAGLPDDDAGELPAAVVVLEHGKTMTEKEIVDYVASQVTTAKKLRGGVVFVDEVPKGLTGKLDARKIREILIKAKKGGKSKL

[10] = test system: Wnt5a (protein binding on small-molecule microarray); assay: Wnt5a binders on small-molecule microarray, primary screen, biophysical, 635/667 nm fluorescence (AID 1142); conditions: 635 nm fluorescence, higher = more signal;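 further: fluorescence read at 667 nm with signal to noise per printed feature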
[11] = cell viability in Huh7 cells, primary screen, cytotoxicity control for HCV replication inhibitor project, CellTiter-Glo luminescence, basal, 48 h (AID 1143); conditions: Huh7 HCV replicon, higher = more signal, called active from +8 up or from −8 down;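 further: Huh7 hepatoma cells carrying a hepatitis C replication reporter with no stimulus; test concentration not given here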
[12] = P. aeruginosa biofilm formation inhibitors, primary screen, PAO1 strain, BacTiter-Glo luminescence, LB-PBS (AID 1144); conditions: 12 h, higher = more signal
[13] = CREB reporter modulators without forskolin, primary screen, cell-based, PC12, CRE-LacZ reporter, unstimulated (AID 1145); conditions: no forskolin, luminescence, 4.5 h, higher = more signal, called active from +8 up or from −8 down
[14] = CREB reporter modulators under forskolin, primary screen, cell-based, PC12, CRE-LacZ reporter, forskolin-stimulated (AID 1146); conditions: luminescence, 4.5 h, higher = more signal, called active from +8 up or from −8 down;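 further: PC12 cells with 6xCRE LacZ reporter stimulated by forskolin 10 µM; beta-galactosidase reporter signal reflecting CREB driven transcription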
[15] = target: Streptavidin (Streptomyces avidinii) (UniProt P22629); assay: streptavidin binders on small-molecule microarray, primary screen, artefact control for SMM compound annotation, biophysical, 635/667 nm fluorescence (AID 1147); conditions: streptavidin binding, higher = more signal;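 further: signal reflects streptavidin binding to arrayed compounds as a control protein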
Chain of Streptavidin (Streptomyces avidinii) (P22629 whole entry, looked up): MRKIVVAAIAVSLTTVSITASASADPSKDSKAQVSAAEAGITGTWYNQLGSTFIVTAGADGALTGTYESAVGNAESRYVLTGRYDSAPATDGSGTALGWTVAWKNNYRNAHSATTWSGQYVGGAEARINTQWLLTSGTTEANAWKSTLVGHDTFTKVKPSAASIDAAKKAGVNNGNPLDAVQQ

[16] = small-molecule binders of probe aInhba, primary screen, biochemical, small-molecule microarray, 635/667 nm fluorescence (AID 1148); conditions: higher = more signal;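 further: score merges 667nm spot fluorescence with signal-to-noise for antibody binding to printed compounds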
Torsin-1A (Homo sapiens) [17] = target: Torsin-1A (Homo sapiens) (UniProt O14656); assay: torsin A binders from cell lysate, primary screen, small-molecule microarray, wild-type, 635/667 nm (AID 1149); conditions: COS7 hTOR1A-WT lysate, 635 nm fluorescence, higher = more signal
Chain of Torsin-1A (Homo sapiens) (O14656 whole entry, looked up): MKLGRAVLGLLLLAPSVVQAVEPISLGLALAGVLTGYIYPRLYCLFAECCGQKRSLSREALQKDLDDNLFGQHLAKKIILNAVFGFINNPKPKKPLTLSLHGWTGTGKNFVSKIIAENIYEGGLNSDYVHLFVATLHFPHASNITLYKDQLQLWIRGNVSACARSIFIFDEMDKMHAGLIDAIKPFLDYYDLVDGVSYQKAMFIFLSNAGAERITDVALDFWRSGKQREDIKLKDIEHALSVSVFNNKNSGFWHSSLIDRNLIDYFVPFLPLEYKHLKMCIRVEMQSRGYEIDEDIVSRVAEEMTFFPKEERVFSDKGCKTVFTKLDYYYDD

Torsin-1A (Homo sapiens) [18] = target: Torsin-1A (Homo sapiens) (UniProt O14656); assay: small-molecule binders of mutant TOR1A in lysate, primary screen, cell lysate, small-molecule microarray, COS7 lysate, 635/667 nm fluorescence (AID 1150); conditions: COS7 hTOR1A mutant lysate, 635 nm fluorescence, higher = more signal;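 further: score pools 667 nm emission and signal to noise measuring lysate protein binding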
[19] = test system: Sonic hedgehog protein (Shh); assay: small-molecule binders of Shh protein, primary screen, biochemical, small-molecule microarray, 635/667 nm fluorescence (AID 1151); conditions: small-molecule microarray binding, 635 nm fluorescence; higher = more signal;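 further: Shh protein binding to compounds spotted on small-molecule microarray slides; score combines spot fluorescence intensity with signal-to-noise across triplicate slides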

| SMILES | composite z-score [1] | composite z-score [2] | composite z-score [3] | composite z-score [4] | composite z-score [5] | composite z-score [6] | z-score [7] | composite z-score (Lefty1) | composite z-score [8] | z-score [9] | composite z-score [10] | z-score [11] | z-score [12] | z-score [13] | z-score [14] | composite z-score [15] | composite z-score [16] | composite z-score (Torsin-1A (Homo sapiens) [17]) | composite z-score (Torsin-1A (Homo sapiens) [18]) | composite z-score [19] |
| --- | --- | --- | --- | --- | --- | --- | --- | --- | --- | --- | --- | --- | --- | --- | --- | --- | --- | --- | --- | --- |
| CCOC(=O)CCN1C(=O)[C@H]2[C@H]3[C@H](O)[C@H](O)CC(=NNC(=O)OCc4ccc(OC)cc4)[C@@H]3CC[C@H]2C1=O | -0.0498 | 0.842 | 0.215 | 0.367 | 0.541 | 0.474 | 0.385 | 0.833 | 0.985 | 0.666 (inactive) | -0.109 | -0.284 (inactive) | 0.5 (inactive) | 0.957 (inactive) | -0.254 (inactive) | 0.922 | -0.195 | -0.0239 | 0.0335 | 0.741 |
| COC(=O)CC=C[C@H](C)[C@@H](OCc1ccccc1Br)C(C)C | 0.219 | -0.161 | 0.0767 | -0.263 | 0.292 | -0.0207 | 1.32 | 0.646 | 0.0141 | -0.401 (inactive) | -0.106 | 0.298 (inactive) | -0.643 (inactive) | 0.194 (inactive) | 0.615 (inactive) | 0.228 | -0.128 | 0.066 | 0.674 | 0.438 |
| CC(=O)OC[C@H]1O[C@H](CCON=C(C)CCC(=O)OC[C@H]2O[C@H](C#Cc3ccccc3)C=C[C@@H]2Oc2ccc(C)cc2)C=C[C@@H]1OC(C)=O | 0.0004 | 0.125 | 0.369 | 0.185 | 0.496 | 0.592 | -0.518 | 0.802 | 0.0698 | 0.54 (inactive) | 0.0159 | -0.474 (inactive) | 0.037 (inactive) | 0.894 (inactive) | 0.452 (inactive) | 0.238 | -0.231 | 0.595 | 0.139 | 0.688 |
| CN1C(=O)C2C(C1=O)C1C=C(CCCO)C2C(c2ccc(CN3CCCC3)cc2)N1C (stereo not given) | -0.0122 | -0.329 | 0.0551 | -1.58 | -0.227 | -0.052 | -1.01 | -0.0306 | -0.236 | 0.53 (inactive) | -0.205 | -0.202 (inactive) | 0.675 (inactive) | -0.0743 (inactive) | -0.436 (inactive) | -0.383 | -0.157 | 0.33 | -0.287 | 0.207 |
| CC(CCN1CCc2nc(-c3ccccc3)c(-c3ccccc3)cc2C1)=NOC(C)CN1CCCCc2nc(C)c(C)cc21 (stereo not given) | 0.605 | 0.791 | 0.718 | 0.845 | 0.47 | 0.489 | 1.52 | 0.593 | 0.264 | -0.0959 (inactive) | 0.0802 | 0.168 (inactive) | -0.075 (inactive) | -0.147 (inactive) | 0.0715 (inactive) | 0.393 | -0.0195 | 0.319 | 0.278 | 0.569 |
| CCOC(=O)CCN1C(=O)[C@H]2[C@H]3[C@H](O)[C@H](O)CC(=NOC[C@@H](O)COCc4ccco4)[C@H]3CC[C@H]2C1=O | 0.659 | 0.785 | 0.857 | 0.894 | 0.938 | 0.229 | -1.06 | 0.863 | 0.288 | 0.586 (inactive) | -0.0068 | -4.31 (inactive) | -0.284 (inactive) | 1.41 (inactive) | 0.749 (inactive) | 0.0794 | -0.0627 | 0.291 | 0.18 | 0.856 |
| CCN1C(=O)[C@H]2[C@H]3[C@H](O)[C@H](O)CC(=NO[C@@H]4O[C@H](CO)[C@@H](O)[C@H](O)[C@H]4O)[C@@H]3CC[C@H]2C1=O | -0.0636 | -1.45 | -0.41 | -2.56 | 0.477 | 0.0724 | 0.459 | 0.232 | 0.714 | -0.156 (inactive) | -0.215 | 0.499 (inactive) | 0.00567 (inactive) | -0.925 (inactive) | -0.951 (inactive) | -0.933 | -0.249 | 1.47 | -0.213 | 0.365 |
| O=C1[C@H]2[C@H]3[C@H](O)[C@H](O)CC(=NOC[C@@H](O)COCc4ccco4)[C@@H]3CC[C@H]2C(=O)N1c1ccc(F)cc1F | -0.0634 | 0.126 | -0.358 | -0.313 | 0.532 | 0.646 | -0.808 | 0.59 | -0.385 | 1.03 (inactive) | 0.0016 | -1.7 (inactive) | 1.85 (inactive) | -0.475 (inactive) | -0.0097 (inactive) | -0.195 | -0.231 | 1.13 | 0.516 | 0.749 |
| COc1ccc([Si](C)(C)[C@@H]2[C@@H](CC(=O)N3CCC[C@H]3CO)O[C@]3(C(=O)N(Cc4cccc(N5CCC5=O)c4)c4ccccc43)[C@H]2C)cc1 | 0.97 | 1.18 | 0.418 | 0.809 | 0.907 | 0.402 | 1.04 | 0.917 | 0.81 | -1.69 (inactive) | -0.071 | -3.38 (inactive) | -1.54 (inactive) | 0.772 (inactive) | -0.662 (inactive) | 1.56 | 0.3 | 0.511 | 0.413 | 2 |
| COC(=O)[C@@H]1CC[C@H](C)[C@@H](c2ccc(C)cc2)N1C(=O)c1ccc(C=NOC[C@@H](O)COCc2ccco2)cc1 | 0.373 | -1.79 | -0.574 | -1.68 | -0.526 | -1.18 | -0.245 | -1.09 | -0.893 | 0.193 (inactive) | -0.523 | -1.83 (inactive) | 1.18 (inactive) | 5.89 (inactive) | -0.309 (inactive) | -1.24 | -0.341 | -1.72 | -2.05 | -0.334 |
